AMA1 RON2 block = qHTS for Inhibitors of AMA1-RON; Towards Development of Antimalarial Drug Lead: Primary Screen | Plasmodium falciparum AMA1 (3D7) - RON2 peptide interaction | Potency, µM (titrated, usually from 58.2 µM), without a hit: top-dose activity change, negative = inhibition, usual class: inhibitors | AlphaScreen AMA1-biotinylated RON2 peptide binding | 0.2% of 360,000 active;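 also: potency is read from the fitted curve at half-maximal effect; 0% = vehicle wells and -100% = peptide control; nearly all actives have a fitted effect of over 45% in size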
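AMA1 (3D7) with his tag at 25 nM final met compounds first, then biotinylated RON2 peptide at 25 nM; detection used donor plus acceptor beads, 10 µg/mL apiece, read by AlphaScreen after 30 min at room temperature.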
Pf growth 96h = Primary qHTS for delayed death inhibitors of the malarial parasite plastid, 96 hour incubation. P. falciparum luciferase reporter growth, 96 h. 6.9% of 320,000 active. Potency, µM (series often up to 28.7 µM), without a hit: top-dose activity change, negative = inhibition, most hits filed as inhibitors. AID 504834, 2011; also: potency is read from the fitted curve at half-maximal effect; % is scaled to controls: 0 for no effect and ±100 for the full control effect
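Parasite growth measured via integrated firefly luciferase reporter in P. falciparum. Infected erythrocytes at 2% hematocrit, 0.05% parasitemia final were treated 96 hours at 37 C under 5% CO2, and luminescence was read.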
CHX counter = Cycloheximide Counterscreen for Small Molecule Inhibitors of Shiga Toxin; max response, %; AID 2314, 2010; cell reporter, cycloheximide protein synthesis inhibition counterscreen; 12% of 300,000 active; in the data active = max response mostly above about 13%, no sharp cut-off; inactive = mostly below about 14%; also: read at 38.3 µM for the half of the compounds with a filed dose; 0% is about no effect
SARS PLpro yeast = qHTS of Yeast-based Assay for SARS-CoV PLP | S. cerevisiae expressing SARS-CoV PLpro, growth rescue | Potency, µM (highest dose often 32.9 µM), inactives show at the highest dose activity, positive = growth rescue, hits mostly activators | 0.19% of 330,000 active | AID 485353, 2010; calls by dose curve; also: potency is read from the fitted curve at half-maximal effect; 0% is about no effect; nearly all actives have a fitted effect of over 55% in size
Pf growth 48h = Primary qHTS for delayed death inhibitors of the malarial parasite plastid, 48 hour incubation; P. falciparum luciferase growth in erythrocytes, 48 h; AID 504832, 2011; 5.9% of 310,000 active; Potency, µM (titrated, usually from 28.7 µM), for inactives: top-dose activity change, negative = inhibition, most hits filed as inhibitors; also: potency is read from the fitted curve at half-maximal effect; % is scaled to controls: 0 for no effect and ±100 for the full control effect
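Compounds are pin-transferred into medium, infected erythrocytes (2% hematocrit, 0.1% parasitemia final) are added, and plates sit one parasite generation at 37 C in 5% CO2. Detection reagent is then added and luminescence measured.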
Shiga inhibitor = A qHTS for Small Molecule Inhibitors of Shiga Toxin; inhibition, % at 38.7 µM; Vero cells, Shiga toxin protein synthesis inhibition reporter; AID 2315, 2010; 9.2% of 290,000 active; in the data active = inhibition mostly above about 28%, no sharp cut-off; inactive = mostly below about 43%; also: 0% is about no effect
The depositor's hits bear a star; ? = inconclusive; / = not tested or not shown; [ ] = dose if it differs, or a comment. An excerpt weighted towards active compounds, which were near 19% of everything screened. Unless noted, calls follow the shape of the dose curve; as a rule, active = well fitted curve in the direction sought with a large enough effect; inconclusive = small, poorly fitted or top-dose-only effect, or another doubt; inactive = no such curve, though single readings can be large; an effect the other way counts as inactive or inconclusive.

SMILES	AMA1 RON2 block	Pf growth 96h	CHX counter	SARS PLpro yeast	Pf growth 48h	Shiga inhibitor
Cc1cccc(OCCCCc2c(C)n[nH]c2C)c1C	-16.5%	/	-2.1	-3.7%	-13.6%	-12.4
O=C(COC(=O)c1ccccc1[N+](=O)[O-])Nc1nnc(-c2ccccc2)o1	68.3%	-2.0%	/	-4.9%	-2.3%	/
O=C(NC1CC1)C1CCN(C2CCN(C(=O)c3ccc4cccc(F)c4n3)CC2)CC1	-3.3%	-0.4%	-3.9	0.3%	1.8%	19.3
COc1ccc(CNC(=O)Cn2c(=O)n(CCC(=O)N3CCCCC3)c(=O)c3sccc32)cc1	-10.9%	-0.1%	-1.3	-2.9%	3.5%	-3.6
NNC(=O)c1cc(-c2ccco2)[nH]n1	54.4%	-1.8%	9.7	-1.8%	2.2%	2.5
COc1cccc(C=NNC(=O)C(C)SC(C)C(=O)NN=Cc2cccc(OC)c2)c1 (stereo not drawn)	3.9%	/	/	/	/	/
O=C(CCc1ccccc1)Nc1cc(C(=O)O)cc(C(=O)O)c1	-1.3%	1.47µM*	0.8	-0.8%	24.2%	-15.3
CC1c2cc3c(cc2CCN1C(=O)c1cccc(F)c1)OCCCO3 (stereo not drawn)	0.0%	?	8.4	-2.9%	-3.1%	-3.6
Cc1ccc(CSc2ccc(-c3ccco3)nn2)cc1	-0.7%	30.0%	12.0	-12.2%	159.1%	21.2
Cc1c(C#N)c(O)n(CCO)c(=O)c1N=Nc1ccc2c(c1)COC2=O	?	8.2%	26.6*	4.6%	22.4%	31.1
CN(CC1COc2ccccc2O1)C(=O)CSc1ncccn1 (stereo not drawn)	3.7%	/	/	8.0%	/	/
COC(=O)c1ccc(C)c(-n2c(C)cc(C=O)c2C)c1	1.2%	-16.7%	-3.4	-15.0%	-27.8%	38.1
O=C(Nc1cccc(S(=O)(=O)N2CCCCC2)c1)c1c2c(nc3ccccc13)CCN(Cc1ccccc1)C2	-11.9%	2.62µM*	-0.6	-1.6%	2.94µM*	-10.9
Cc1[nH]n(C(N)=S)c(=O)c1N=Nc1ccc(Br)cc1	119.2%	21.1%	27.1*	-3.1%	2.1%	42.4*
CCCCc1ccc(S(=O)(=O)N2CCN(C(=O)c3ccco3)CC2)cc1	-16.3%	?	-2.5	2.1%	-9.5%	-4.2
COc1ccccc1OCCCC(=O)Nc1ccc(N2CCOCC2)cc1	-4.6%	-10.2%[5.75 µM]	13.3*	0.6%	10.0%[5.75 µM]	10.0
OC(c1cccc(Cl)c1)c1ncc(-c2ccccc2Cl)[nH]1 (stereo not drawn)	-3.8%	/	/	/	/	/
COc1ccc(C(=O)CCC(C)(C)[N+](=O)[O-])cc1	-0.4%	175.0%	32.3*	-1.7%	?	31.0
CSc1nn2c(C(F)(F)F)cc(C(F)(F)F)nc2c1C(N)=O	-8.3%	?	-0.3	0.0%	?	-5.8
CCOC(=O)C1CCCN(C(=O)c2cc(S(=O)(=O)N3CCCCC3)ccc2C)C1 (stereo not drawn)	-2.7%	?	-0.9	-0.7%	8.28µM*	9.9
COc1ccc(-c2ccc(C(=O)C3CC3)cc2)cc1	0.9%	199.9%	16.2*	1.0%	-23.3%[0.00184 µM]	64.7*
O=C1c2cccc3cc([N+](=O)[O-])cc(c23)C(=O)N1CCN1CCCC1	21.7%	?	-3.1	-1.2%	9.28µM*	-6.2
CCCCCC(C(=O)O)C(C)CC(=O)NC1CCCCC1 (stereo not drawn)	8.7%	13.1µM*	0.2	4.4%	11.8%	-10.4
O=C(Cc1nnc(NC(=O)Nc2ccccc2)s1)Nc1ccccc1	-0.4%	33.5%	-2.4	-2.3%	56.3%	-2.4
COc1ccc(C(CC(=O)O)NS(=O)(=O)c2ccc3c(c2)N(C(C)=O)CC(C)O3)cc1 (stereo not drawn)	8.7%	-1.9%	-3.0	7.2%	18.6%	-17.8
SMILES	AMA1 RON2 block	Pf growth 96h	CHX counter	SARS PLpro yeast	Pf growth 48h	Shiga inhibitor
Nc1ncnc2c1ncn2[C@@H]1O[C@H](C(=O)N(CCC2=CCCCC2)CC2CC2)[C@@H](O)[C@H]1O	-11.6%	/	/	/	/	/
Cc1cccc(NC(=S)NC(=O)CCc2ccccc2)c1	-2.1%	?	17.5*	14.0%	16.5%	72.1*
COc1cc(/C=C/C(=O)c2ccc(C)c([N+](=O)[O-])c2)cc(OC)c1O	27.1%	-26.0%	-1.0	-11.4%	0.0%	-6.2
CCNC(=O)c1sc(-c2ccccc2)nc1C	-1.2%	/	44.5*	4.7%	86.6%	65.9*
CCOC(=O)N1CCC(NC(=O)c2cc(C(=O)NCc3cccc(Cl)c3)ccc2CO)CC1	8.2%	?	-3.4	8.1%	/	-10.5
COc1ccc(C2C(C#N)=C(C)NC(C)=C2C(=O)OC(C)C)c(OC)c1 (stereo not drawn)	-11.3%	4.65µM*	9.8	-3.8%	7.38µM*	-13.3
O=C(CCN1CCOCC1)N/N=C/c1cc(Br)cc(Br)c1O	39.9%	?	0.9	-4.5%	-24.0%	-12.3
